Assay results taken from the supplement of paper PMC3334620.
The full ranking holds about 33,000 sequences; the median of “E-score (-0.5 to 0.5)” is about -0.041, and the highest 2% start at about 0.37. The list comes from a sample in which the highest values are over-represented; it also holds similar and randomly drawn sequences.

These sequences were tested against T1, Ecm22 (UniProt Q05958) (assay: PBM E-score (8-mer binding enrichment) (E-score (-0.5 to 0.5)); higher = stronger / more preferred TF binding). Conditions: protein concentration: 200 nM; construct: GST-full length.
T1 sequence: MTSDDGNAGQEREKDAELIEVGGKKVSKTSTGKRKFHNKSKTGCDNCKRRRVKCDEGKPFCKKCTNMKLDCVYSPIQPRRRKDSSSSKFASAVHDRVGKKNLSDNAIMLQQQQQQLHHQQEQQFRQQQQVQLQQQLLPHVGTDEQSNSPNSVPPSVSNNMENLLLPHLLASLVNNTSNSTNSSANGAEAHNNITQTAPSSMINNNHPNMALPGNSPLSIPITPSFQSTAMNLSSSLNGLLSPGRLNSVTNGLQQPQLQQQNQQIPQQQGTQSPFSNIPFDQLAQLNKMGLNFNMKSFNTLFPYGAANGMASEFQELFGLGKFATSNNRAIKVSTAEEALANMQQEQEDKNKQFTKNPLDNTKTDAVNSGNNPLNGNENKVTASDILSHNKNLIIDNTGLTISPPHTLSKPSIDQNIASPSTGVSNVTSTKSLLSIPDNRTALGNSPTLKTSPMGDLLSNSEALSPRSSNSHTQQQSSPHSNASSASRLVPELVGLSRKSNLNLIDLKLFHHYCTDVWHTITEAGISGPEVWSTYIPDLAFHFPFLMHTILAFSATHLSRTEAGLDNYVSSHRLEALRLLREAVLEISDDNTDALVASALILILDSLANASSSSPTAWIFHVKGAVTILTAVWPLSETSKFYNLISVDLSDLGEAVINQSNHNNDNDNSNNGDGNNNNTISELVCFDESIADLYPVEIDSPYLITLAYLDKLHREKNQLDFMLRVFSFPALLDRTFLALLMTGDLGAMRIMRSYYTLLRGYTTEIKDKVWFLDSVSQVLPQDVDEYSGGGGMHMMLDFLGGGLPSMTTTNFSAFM
Protocol: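 Universal 'all 10-mer' protein binding microarrays (Agilent AMADID 015681) probed with GST-tagged S. cerevisiae TFs (full-length or DBD) made by in vitro transcription/translation (PURExpress), about 100-200 nM. Bound TF was detected with fluorescent anti-GST. Each ungapped 8-mer (which stands for itself and its reverse complement) is scored by the PBM enrichment score (E-score), a modified Wilcoxon-Mann-Whitney statistic from -0.5 to +0.5, computed with the Universal PBM Analysis Suite. Scale: above 0.35 generally sequence-specific binding.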

Sequence | PBM E-score
GGACGATA | -0.213
GCGTTCCC | 0.104
CTACCAAG | -0.23
CGCACGAA | 0.175
CTTGGACC | -0.134
ATTCCCAG | -0.0258
CCCGAGCG | 0.173
CGTTCATC | 0.354
GGTATGGA | -0.15
ATCATACG | 0.404
ATGGTACC | -0.225
ACGTACAG | 0.186
CAGCTAGA | -0.0476
TGTATAAA | 0.172
ATACGGGC | 0.413
AAGCGAAT | 0.277
GCAGCGCA | -0.0703
AAACTGTC | -0.0481
GCTCAGGA | -0.107
ACGAGGAT | 0.387
AGCGGGTA | 0.107
ACACGAAC | 0.237
CGATCTAC | 0.184
CGTAGCGA | 0.382
AGTCGTAG | 0.304

Sequence | PBM E-score
ACGTATTG | 0.22
ACGGTAAC | 0.151
AGTTTAAA | 0.0639
AATCGAGC | 0.237
AATGAGTC | -0.0397
ATGCCATA | 0.0201
GAAGAAGC | -0.234
CCTCTCAA | -0.127
CTGCAAAA | -0.0893
CTCCACAG | -0.248
ACGAGGAG | 0.349
CTATTCGA | 0.0817
ACGACGCG | 0.407
GTCGGTTA | 0.369
ACGAGCGT | 0.389
ACGATCGC | 0.327
ATGGTACG | 0.443
ATCATAGC | -0.0799
AAGTGGCC | -0.248
CTACGGCC | 0.018
GCGGTATA | -0.0371
ACGACAAT | 0.368
AACGTATA | 0.411
CAACGATC | 0.175
ATTTCGTG | 0.0706

Sequence | PBM E-score
ATACGACA | 0.469
ACGTTTAG | 0.33
CTCGCATC | 0.304
TCCCTAAA | -0.00662
ATAGTGAT | 0.176
GAGAGCGC | -0.0803
AGCTCGTA | 0.477
CCGAGGTA | 0.176
CCAGAGAA | 0.0432
AAGCTGCA | -0.0356
ATTCGCGG | -0.00497
AGGTATAA | 0.211
ATAGGATC | -0.135
GGTACTGA | -0.0769
GCTCTAAA | -0.144
TACGTATA | 0.401
CCTCGGCA | 0.165
GTTCCGTA | 0.389
ACGTTAAA | 0.213
GGTTCCCA | -0.173
CAGGAAGG | -0.357
CCAGGTCC | -0.192
AACGAGAC | 0.451
ACGTACCA | 0.306
TGAAGTCA | -0.133

Sequence | PBM E-score
ACTCGTGC | 0.0518
CACGTTCC | 0.201
AACGTACA | 0.204
CGCAAGCC | 0.0725
GAACGAAC | 0.453
ACGACGAT | 0.325
AGAAACGA | 0.424
ATGAACGC | 0.118
ATGAGATG | -0.227
AGAGAAGC | -0.0688
GTCGGTCA | 0.258
CGTAAACG | 0.444
CAATCGTA | 0.389
CCGACGCG | 0.218
GCCTCGGA | 0.175
ATGAGCGG | -0.0285
TCAAACAA | -0.155
CAAGGGAG | 0.062
TACCACGA | 0.0887
AATAAACT | -0.0489
CGGTCTGC | 0.0314
GTGTACTA | 0.207
TAGCTGAA | 0.0371
CGTTGTGC | 0.116
CGCAACAA | 0.0504

Sequence | PBM E-score
GGCCGTAC | 0.419
GGTACCTA | -0.1
TAATCGAA | 0.134
CGTTTAAA | 0.453
ATAGACAT | -0.0449
CGATACAA | 0.148
CGATACGC | 0.2
ATTCTACA | 0.0155
GGTATAAC | 0.0372
TGCGAGCA | 0.238
AGGGAACA | -0.166
ATTACGAA | 0.349
GATTCGCA | 0.227
AGTCGTTG | 0.184
AGTTGTCA | -0.0616
TGGTACCA | -0.0735
CGGGTACG | 0.452
AGCCTGTC | 0.0499
ATCGACTG | 0.076
CGTATAAC | 0.473
AATACGTA | 0.228
GCTGGGGA | -0.211
GGAGCACA | -0.107
CACGTAGA | -0.0914
CCGAGCGA | 0.237

Sequence | PBM E-score
CTAAGCTC | -0.2
CTCAACCC | -0.14
AGACGAGG | 0.202
GGTACGGA | 0.413
CGCGTTCA | 0.185
CTGTTCCA | -0.186
CGTTTACA | 0.405
TACGAAAA | 0.423
CGGTACCG | 0.234
ACCTAAAT | 0.112
AGAAGCCA | -0.0549
AGATCAGC | -0.106
AGCAAGTG | -0.181
CCGTACGC | 0.324
GCGGTTAA | -0.0219
CACAACTC | 0.144
ACCGTACA | 0.371
CGCATACG | 0.385
AGAAGACA | 0.011
AAGGAACG | 0.458
AACGAAAT | 0.4
ATCGTAGG | 0.144
AGGCCTGA | -0.274
ATTACGAG | 0.38
CTTACCTA | -0.117

Sequence | PBM E-score
AGGAGGCA | -0.294
CCCGTTCC | 0.447
CACGACCG | 0.0498
GCGTAAAA | 0.217
ACGACAGT | 0.382
CCCTCCAG | -0.206
AGTCCAAA | -0.108
AAGTTTTC | 0.0919
CTACGGGA | 0.146
TAGTACAA | 0.0161
CATGTACA | -0.0676
CAATTGAC | -0.0565
CGGGTACA | 0.157
AGGCCCCA | -0.182
CTGTCGTA | 0.453
GACGACGA | 0.0563
AGGTATAT | -0.117
CAGTCGTC | -0.109
GAAGTCGC | 0.108
AGCAACGA | 0.407
GCGCGACC | 0.173
CTTACGCC | 0.0486
GCTGGCAC | -0.325
